From PubChem BioAssay (EPA / NIEHS)
Values joined by “and” are separate entries in the source; they are usually repeats but may differ in a detail not shown here. Identical values can stand only once. Inconclusive results are not listed. A structure can be active in one record and inactive in another. Active and inactive are the calls of the source. How the source made its calls: active means hit-call score of the fitted dose curve at least 0.9, where 1 is the maximum; inconclusive means response in the unintended direction; inactive means score below 0.9.

Columns and labels:
[1] = ATG_XTT_Cytotoxicity: Cytotoxicity Assessment in the Attagene TRANS-FACTORIAL HepG2 Assay (AID 2283584);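 on AC50: XTT signal for cell number as viability in transfected HepG2 cells; cells exposed to compound for 24 h before reading; active means loss of viability signal versus DMSO baseline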
Outline: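 Transfect HepG2 with GAL4-UAS reporter units, dose compound, incubate 24 h, then measure viable cell number by XTT. Fit concentration response against DMSO baseline.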

[2] = TOX21_p53_BLA_p2_viability: Viability Assessment in the Tox21 HCT-116 p53 Agonism Beta-lactamase Assay, Phase 2 (AID 2283591);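 further: compound exposure lasted 16 h at 37 °C; actives lower the ATP signal meaning cytotoxicity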
Outline: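 HCT116 p53-bla cells, 4000/well, dosed after 5 h plating (217-fold dilution of DMSO stocks) and incubated 16 h at 37C. Viability taken as cellular ATP by CellTiter-Glo luminescence after 30 min RT; signal loss marks cytotoxicity.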

[3] = TOX21_p53_BLA_p3_viability: Viability Assessment in the Tox21 HCT-116 p53 Agonism Beta-lactamase Assay, Phase 3 (AID 2283593);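 further: cells exposed to compound for 16 h before reading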
Outline: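 HCT116 cells, 4000/well, dosed 5 h after plating by pin transfer (217-fold dilution from DMSO stock) and incubated 16 h at 37C, 5% CO2. Viability read as ATP luminescence with CellTiter-Glo after 30 min at room temperature.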

[4] = TOX21_p53_BLA_p4_viability: Viability Assessment in the Tox21 HCT-116 p53 Agonism Beta-lactamase Assay, Phase 4 (AID 2283597);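 further: hits lower the luminescence signal meaning cytotoxicity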
Outline: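 Viability is taken as cellular ATP: after 16 h compound exposure of HCT116 cells and a 2 h room-temperature CCF4-AM substrate step, CellTiter-Glo reagent is added and luminescence is measured 30 min later.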

[5] = target: Cellular tumor antigen p53 (Homo sapiens) (UniProt P04637); experiment: TOX21_p53_BLA_p5_ratio: Tox21 HCT-116 p53 Agonism Beta-lactamase Assay, Ratio, Phase 5 (AID 2283599)
Outline: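 HCT-116 p53-bla cells (4000/well) plated 5 h, dosed with compound (217-fold DMSO dilution) for 16 h at 37 C; CCF4-AM substrate 2 h at room temperature. Activity is the 460/530 nm emission ratio (405 nm excitation), fitted in gain-of-signal direction versus DMSO.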

[6] = target: Cellular tumor antigen p53 (Homo sapiens) (UniProt P04637); experiment: TOX21_p53_BLA_p2_ratio: Tox21 HCT-116 p53 Agonism Beta-lactamase Assay, Ratio, Phase 2 (AID 2283592)
Outline: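 Cleaved-to-uncleaved substrate ratio (460 vs 530 nm) measured in HCT116 cells with an inducible beta-lactamase reporter linked to p53 activity. Compounds incubated 16 h at 37C before 2 h room-temperature CCF4-AM loading.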

[7] = target: Cellular tumor antigen p53 (Homo sapiens) (UniProt P04637); experiment: TOX21_p53_BLA_p3_ratio: Tox21 HCT-116 p53 Agonism Beta-lactamase Assay, Ratio, Phase 3 (AID 2283596)
Outline: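 Cells were seeded at 4000/well, rested 5 h at 37C, then dosed with DMSO compound solutions (217-fold dilution) for 16 h. CCF4-AM substrate was loaded for 2 h at room temperature, and the 460/530 nm emission ratio was fitted for gain of signal versus DMSO.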

[8] = TOX21_p53_BLA_p5_viability: Viability Assessment in the Tox21 HCT-116 p53 Agonism Beta-lactamase Assay, Phase 5 (AID 2283600)
Outline: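 Viability is taken from cellular ATP content, measured by luciferase luminescence in the same wells after the beta-lactamase ratio read. Cells are seeded at 4000 per well and exposed to DMSO-dissolved compounds, diluted 217-fold, for 16 h.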

[9] = target: Cellular tumor antigen p53 (Homo sapiens) (UniProt P04637); experiment: TOX21_p53_BLA_p4_ratio: Tox21 HCT-116 p53 Agonism Beta-lactamase Assay, Ratio, Phase 4 (AID 2283601)
Outline: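 HCT-116 p53 beta-lactamase reporter cells (4000/well) preincubated 5 h, then compound (217-fold dilution of DMSO stock) for 16 h at 37C. CCF4-AM substrate added 2 h at room temperature; 460/530 nm emission ratio fitted upward versus DMSO.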

Measured: AC50

Chain of Cellular tumor antigen p53 (Homo sapiens) (P04637 whole entry, looked up): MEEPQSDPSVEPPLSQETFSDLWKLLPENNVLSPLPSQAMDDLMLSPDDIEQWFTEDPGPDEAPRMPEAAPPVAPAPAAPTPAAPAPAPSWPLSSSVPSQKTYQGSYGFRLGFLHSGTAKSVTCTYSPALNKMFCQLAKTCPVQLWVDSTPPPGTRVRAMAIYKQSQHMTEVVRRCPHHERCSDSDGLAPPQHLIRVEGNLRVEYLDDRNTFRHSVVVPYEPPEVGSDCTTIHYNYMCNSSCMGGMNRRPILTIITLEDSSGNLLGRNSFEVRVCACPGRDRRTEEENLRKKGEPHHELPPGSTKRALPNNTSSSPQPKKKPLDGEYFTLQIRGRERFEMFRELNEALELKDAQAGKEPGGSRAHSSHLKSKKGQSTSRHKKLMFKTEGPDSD

[Cl][Nd]([Cl])[Cl]
inactive: [1] | [2] | [3] | [4] | [5]

CC(=O)Nc1nnc(S(N)(=O)=O)s1
not listed: [2]
inactive: all other assays above

N#CCc1ccc(Cl)cc1Cl
inactive: [1] | [2] | [4] | [5] | [9]

CCCNC(=O)NS(=O)(=O)c1ccc(Cl)cc1
not listed: [2]
inactive: all other assays above

CC=C1CC2C=CC1C2 (centres undefined)
not listed: [2]
inactive: all other assays above

CC1=CC[C@H](C(C)C)C=C1
inactive: [1] | [2] | [3] | [4] | [8]

CCCCC(CC)COC(=O)c1ccccc1O (centres undefined)
not listed: [5] | [6] | [7]
inactive: all other assays above

CCOCC(=O)O
not listed: [3] | [6] | [9]
inactive: all other assays above

COCC(C)N (centres undefined)
not listed: [2]
inactive: all other assays above

COCCOCCOCCOCCOC
inactive: [1] | [2] | [4] | [8] | [9]

c1ccc(CCCc2ccncc2)cc1
inactive: [1] | [2] | [7] | [8] | [9]

COC(=O)C1=C(C)NC(C)=C(C(=O)OCC(C)C)C1c1ccccc1[N+](=O)[O-] (centres undefined)
active: [6] 18.4 µM | [7] 23 µM | [9] 33.2 µM and 18.9 µM
inactive: [1] | [3] | [7] | [4] | [8]

CCOC(=O)N1CCC(=C2c3ccc(Cl)cc3CCc3cccnc32)CC1
active: [1] 47.5 µM | [6] 36.5 µM and 12.9 µM | [3] 79.9 µM | [7] 43.3 µM and 22.4 µM | [5] 49.6 µM | [8] 75.4 µM
inactive: [3] | [4] | [5] | [8] | [9]

CCC(C)C=O (centres undefined)
not listed: [2]
inactive: all other assays above

OC1CCCCCCCCCCC1
not listed: [2]
inactive: all other assays above

CCN(CCC#N)c1ccc(N=Nc2c(Cl)cc([N+](=O)[O-])cc2Cl)cc1
not listed: [2]
inactive: all other assays above

COc1c2ccoc2cc2oc(=O)ccc12
not listed: [2]
inactive: all other assays above

COc1cc(NC(=O)CC(C)=O)c(OC)cc1Cl
inactive: [1] | [6] | [3] | [7] | [4] | [8] | [9]
active: [4] 31 µM

CC(=O)[C@H]1[C@H](C#N)C[C@H]2[C@@H]3CC=C4C[C@@H](O)CC[C@]4(C)[C@H]3CC[C@@]21C
not listed: [3] | [6] | [7]
inactive: all other assays above

CC1(C)O[C@@H]2C[C@H]3[C@@H]4C[C@H](F)C5=CC(=O)CC[C@]5(C)[C@H]4[C@@H](O)C[C@]3(C)[C@]2(C(=O)CO)O1
not listed: [2]
inactive: all other assays above

CCCCCCCCCCOS(=O)(=O)O
inactive: [1] | [2] | [3] | [4] | [5]

CCc1ccc2c(c1)C(=O)c1ccccc1C2=O
inactive: [1] | [2] | [3] | [8]

O=C(C(Cl)Cl)N1CCOC12CCCCC2
inactive: [1] | [2] | [7] | [4]

O=c1n(CCO)c(=O)n(CCO)c(=O)n1CCO
not listed: [3] | [6]
inactive: all other assays above

C#CC1(O)CC[C@H]2[C@@H]3CCC4=CCCC[C@@H]4[C@H]3CC[C@@]21C (some centres undefined)
inactive: [6] | [3] | [8]
active: [1] 42.3 µM | [6] 87.7 µM | [3] 83.3 µM | [7] 86.1 µM | [4] 55.7 µM | [5] 86.1 µM | [8] 46.1 µM | [9] 84.8 µM

CCCCC(CC)CCC(CC(C)C)OS(=O)(=O)O (centres undefined)
not listed: [2]
inactive: all other assays above

O=C(C=Cc1ccccc1)OCc1ccccc1
not listed: [2]
inactive: all other assays above
